Data: PubChem BioAssay AID1240 (Sanford-Burnham Center for Chemical Genomics, 2008)
Screen size: about 50,000 compounds; about 800 (1.6%) showed an effect of 50% or more. Many of the other results were omitted from the sample, so strong results are more common in it than they were.

molecular target: Bcl-2-like protein 10 (Homo sapiens) (UniProt Q9HD36); experiment: Phenotype converters, Bcl-B/TR3 peptide binding displacement, primary biochemical FP (AID 1240); settings: GST-Bcl-B / FITC-TR3 peptide fluorescence polarization; stronger effect = higher value; compound at 3.75 mg/L;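 note: 0% = Bcl-B with tracer peptide and DMSO and 100% = tracer peptide lacking Bcl-B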
Sequence (Q9HD36 whole entry, looked up): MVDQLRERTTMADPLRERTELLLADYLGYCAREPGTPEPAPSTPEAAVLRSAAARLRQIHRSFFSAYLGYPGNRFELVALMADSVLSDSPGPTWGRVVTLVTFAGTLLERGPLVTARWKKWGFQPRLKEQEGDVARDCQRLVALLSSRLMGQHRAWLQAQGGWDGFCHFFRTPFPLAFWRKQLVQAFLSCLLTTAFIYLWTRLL

Compound | displacement
Brc1ccc(CN2CCN(C3CCN(Cc4ccccc4)CC3)CC2)cc1 | -15.5%
CC(=O)N(C)c1ccc(NC(=O)c2ccccc2[N+](=O)[O-])cc1 | -4%
O=C(O)c1c(F)c(F)c(F)c(F)c1-c1ccc(Cl)cc1 | 11.8%
O=C1C(=Cc2ccc(Oc3ccc([N+](=O)[O-])cn3)cc2)C(=O)c2ccccc21 | 4.6%
Cc1cc(N2C(=O)NC(=O)/C(=C\c3ccco3)C2=O)ccc1Br | 74%
O=C1NC(=O)N(c2ccccc2)C(=O)/C1=C\c1ccc(-c2ccc([N+](=O)[O-])cc2Br)o1 | -14.8%
CCOC(=O)COc1ccc2cc(-c3nc4ccccc4[nH]3)c(=O)oc2c1 | 7.3%
Cc1cc(NC(=O)CCN2C(=O)/C(=C/c3ccc(F)cc3)SC2=S)no1 | 19%
O=C(Nc1cccc2nsnc12)c1ccc(Br)o1 | 69.6%
O=C(c1nn2c(C(F)(F)F)cc(-c3ccco3)nc2c1Cl)N1CCN(Cc2ccccc2)CC1 | 1.1%
O=[N+]([O-])c1cccc2c1NC(c1ccc(Cl)cc1)C1CC=CC21 (centres undefined) | 7.5%
COc1ccc(C(=O)Oc2ccc(/C=C3\SC(N)=NC3=O)cc2)cc1 | 10.1%
O=C1S/C(=C\c2ccc(Br)o2)C(=O)N1c1ccc(Cl)c(Cl)c1 | -3.9%
Cc1cc(C)c(/C(O)=C/c2nc3ccccc3oc2=O)c(C)c1 | 13.8%
CCOC(=O)C1=C(C)N=c2s/c(=C\c3cccs3)c(=O)n2C1c1cccc(OC)c1 (centres undefined) | 12.9%
Cc1ccc(-c2csc(NC(=O)c3sc4ccccc4c3Cl)n2)c(C)c1 | 2.6%
Cc1ccc2c(nc3s/c(=C\c4cccc(Cl)c4Cl)c(=O)n32)c1C | -9.5%
CCOc1ccc(/C=C2/SC(=S)N(CN3CCOCC3)C2=O)cc1 | 8.8%
O=C1NN(c2ccccc2)C(=O)/C1=C\C=C\c1ccccc1 | 30.9%
COc1cc(NC(=O)c2cc(-c3cccs3)nc3ccccc23)c(OC)cc1Cl | 55.2%
Cc1ccc(S(=O)(=O)N/N=C/c2ccc(-c3ccc([N+](=O)[O-])cc3Br)o2)cc1 | 2.5%
CCCC1=NN2C(=N)/C(=C/c3ccc(-c4ccccc4C(=O)OC)o3)C(=O)N=C2S1 | -37%
O=C(Nc1ccc(-c2nc3cc(Cl)cc(Cl)c3o2)cc1)c1cccc([N+](=O)[O-])c1 | 62.7%

Compound | displacement
O=C(Nc1c(C(=O)Nc2cccc(Cl)c2)cnn1-c1ccccc1)c1ccccc1Cl | 83%
COc1ccc(-c2cc(-c3ccc(Cl)cc3)c(C#N)c(N)n2)cc1 | 6.4%
COc1ccccc1/C=c1\sc2nc(-c3ccc(C)cc3)nn2c1=O | 61.7%
O=C(Nc1ccccc1)c1ccccc1N=Cc1ccc(Cl)c([N+](=O)[O-])c1 | 6.6%
O=C1C2C(c3ccccc3)C=CC(c3ccccc3)C2C(=O)N1Cc1ccc(F)cc1 (centres undefined) | -7.7%
CCOc1cccc(C(=O)Nc2ccc(C(=O)Nc3cccc(-c4nc5ccccc5o4)c3)cc2)c1 | 0.7%
CC(=O)NC1=NC(=O)/C(=C\c2ccc(N(C)C)c(Br)c2)S1 | -39.2%
Cc1c(-c2nc(-c3ccncc3)no2)cccc1[N+](=O)[O-] | 0.7%
COc1ccc(C(=O)N=Nc2c(O)[nH]c3c(C)cc(Br)cc23)cc1 | 3%
CCOC(=O)c1sc(NC(=O)c2ccc(Cl)cc2Cl)nc1C | 17%
CC(=O)NC1=NC(=O)/C(=C\c2ccc(I)o2)S1 | 20.2%
COc1cc(/C=C2/SC(=S)N(CCC(=O)O)C2=O)cc(Br)c1O | -13.7%
Cc1sccc1/C=N/NC(=O)C1CC1 | 3%
Cc1ccc(NS(=O)(=O)c2cccc([N+](=O)[O-])c2)cc1Cl | -0.2%
CCCCN(CCCC)S(=O)(=O)c1ccc(C)cc1 | -6.8%
O=C1C(=Cc2ccccc2)C(=O)c2ccccc21 | 17.6%
Cc1ccc(N=Cc2c(O)n(-c3ccccc3)c(=O)[nH]c2=O)cc1 | -5.6%
O=C1C(C=NCc2ccc3c(c2)OCO3)=C(O)c2ccccc21 | 134%
CCc1cc2c(=O)c(-c3nc4ccccc4[nH]3)coc2c(CN2CCOCC2)c1O | 8.5%
CCOn1c(=O)c(-c2cccs2)[n+]([O-])c2ccccc21 | 121%
COc1ccc(N(CC(=O)NCc2ccccc2)S(=O)(=O)c2ccc(C)cc2)cc1 | -1.4%
COc1ccc(-c2ccc(/C=C/C(=O)c3cc4ccccc4o3)o2)cc1 | -52.6%
NS(=O)(=O)c1ccc(N/C=C/C(=O)c2ccco2)cc1 | 74.8%

Compound | displacement
COc1ccc(C(=O)/C=C/c2ccc(-c3ccccc3[N+](=O)[O-])o2)cc1 | 13.8%
COC(=O)C1=C(C)N(c2ccc(C)c(C)c2)/C(=C/c2ccco2)C1=O | 8.8%
Cc1cccc(NC(=O)COc2ccccc2)n1 | 13.2%
Cc1onc(-c2ccccc2Cl)c1C(=O)Nc1sc(C)c(C)c1C#N | 13.6%
C=CCC(C)(CC=C)NC(=O)c1ccccc1[N+](=O)[O-] | -6.9%
O=C(/C=C/c1ccc(-c2cccc(Br)c2)o1)c1ccco1 | 11.8%
Cc1cc(OCCN2CCCC2)ccc1Cl | -2.8%
CCOC(=O)C1=C(c2ccccc2)N=c2s/c(=C\c3cccc(O)c3)c(=O)n2C1c1cccc(OC)c1OC (centres undefined) | 7.6%
N#C/C(=C\c1ccc(-c2ccccc2)o1)C(=O)Nc1ccc(C#N)cc1 | 168%
CC(=O)Nc1nonc1-c1nc2ccccc2n1Cc1ccccc1 | 49.8%
COc1cc(C(=O)NN2C(=O)/C(=C/c3ccc(OC)c(OC)c3)SC2=S)ccc1O | -28.1%
COc1ccc(-n2nc3cc(C)c(NC(=O)c4ccco4)cc3n2)cc1 | 5.1%
CC(C)CC(NC(c1ccccc1)(c1ccccc1)c1ccccc1)C(=O)O (centres undefined) | 8.9%
O=C(CSc1nnc(-c2ccco2)n1-c1ccccc1)CSc1nnc(-c2ccco2)n1-c1ccccc1 | 15.9%
O=C1c2ccccc2C(=O)c2c1cc(Cl)cc2N1CCCCC1 | 2.8%
O=C1c2ccccc2C(=O)c2c1cccc2S(=O)(=O)Nc1ccc(Cl)cc1 | 9.5%
Clc1ccccc1-c1nnc(-c2ccc(-c3ccccc3)cc2)o1 | 5.2%
COCCN1C(=O)/C(=C\c2ccc3c(c2)OCO3)C(C(=O)OC)=C1C | -8%
CN1CCN(C(=O)c2cnn3c(C(F)(F)F)cc(-c4ccco4)nc23)CC1 | 6.4%
CCOC(=O)CC(=O)CSc1nc(C)c2cc(OCC)ccc2n1 | 67.2%
O=C(c1cccc(I)c1)N1CCN(c2ccccn2)CC1 | 6.9%
CN1CCN(c2ccc3c4c(cccc24)C(=O)N(CCO)C3=O)CC1 | 155%
Cn1c(=O)cc(-c2ccccc2)c2cc(Cl)ccc21 | 14.7%
